“And” between values parts separate entries of the source, which are not always exact repeats. Equal entries are not always repeated. Results filed as inconclusive are left out. The source made the active and inactive calls. Unless noted, calls follow the shape of the dose curve; as a rule, active = well fitted curve in the direction sought with a large enough effect; inconclusive = small, poorly fitted or top-dose-only effect, or another doubt; inactive = no such curve, though single readings can be large; an effect the other way counts as inactive or inconclusive.
Tests used:
[1] = Cell Viability - SK-N-SH (AID 435; calls by dose curve;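 also: potency is read from the fitted curve at half-maximal effect; compound exposure lasted 40 h at 37 °C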); conditions: SK-N-SH neuroblastoma cell viability qHTS
Method in brief: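 CellTiter-Glo ATP luminescence, 20 min RT read; cells pre-plated 5 hr, compound 40 hr at 37 °C, 1500 cells/well, complete medium. Normalized DMSO = 0, 100 uM tamoxifen = 100% inhibition; Hill-fit AC50.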

[2] = Cell Viability - N2a (AID 540); conditions: N2a mouse neuroblastoma cell viability; at 92.2 µM (top of the series);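 also: plate controls were DMSO alone for no effect and tamoxifen control for full effect; nearly all actives have a fitted effect of over 45% in size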
Method in brief: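 Mouse neuroblastoma N2a cells, 1500/well, exposed to compounds 40 h at 37 °C in complete medium. Viability measured as cellular ATP by CellTiter-Glo luminescence; AC50 from Hill fits of concentration-response.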

[3] = Cell Viability - SH-SY5Y (AID 544); conditions: SH-SY5Y neuroblastoma cell viability; viability change, negative = cytotoxic: at 92.2 µM (top of the series); also: nearly all actives have a fitted effect of over 55% in size
Method in brief: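 SH-SY5Y human neuroblastoma cells (1500/well) incubated 5 h, then compound-treated 40 h at 37 °C in complete medium. Viability read as intracellular ATP by CellTiter-Glo luminescence after 20 min; AC50 from Hill-equation fits of qHTS concentration-response.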

[4] = Cellular Toxicity (caspase-3) HepG2 (AID 654); conditions: HepG2 caspase-3 activation, luminescence, 0% = DMSO only, 100% = tamoxifen; series mostly up to 92.2 µM;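 also: cells exposed to compound for 16 hours before reading; 0% = DMSO alone and 100% = caspase signal from 100 µM tamoxifen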
Method in brief: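 HepG2 cells (1500/well) were treated 16 h at 37 °C in complete medium, then caspase 3/7 activity was read by Caspase-Glo luminescence. Data were normalized to DMSO and 100 uM tamoxifen; AC50 came from Hill-equation fits of qHTS concentration-response.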

[5] = Cellular Toxicity (caspase-3) Hek293 (AID 664); conditions: HEK293 caspase-3 activation, DMSO = 0%, 100 µM tamoxifen = 100%; series mostly up to 92.2 µM;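 also: cells exposed to compound for 16 h at 37 °C before readout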
Method in brief: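 HEK293 cells in complete medium treated 16 h at 37 °C, then Caspase-Glo 3/7 luminescence read after 20 min at room temperature. Normalized to DMSO and 100 uM tamoxifen; AC50 from Hill fit of concentration-response.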

[6] = Cellular Toxicity (caspase-3) NIH 3T3 (AID 666); conditions: NIH 3T3 caspase-3 activation, apoptosis/toxicity, 0% DMSO, 100% is 100 µM tamoxifen; series mostly up to 92.2 µM;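 also: caspase signal read after 16 h compound exposure; 0% = DMSO basal and 100% = 100 µM tamoxifen stimulation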
Method in brief: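 Mouse NIH 3T3 fibroblasts (1000/well) treated 16 h at 37 C; caspase-3/7 activity measured by Caspase-Glo 3/7 luminescence after 20 min. Normalized to DMSO and 100 uM tamoxifen; AC50 from Hill fits.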

[7] = Cell Viability - LYMP1-002 - Assay at 16 hr (AID 948); conditions: LYMP1-002 lymphoblastoid cell viability; series mostly up to 92.2 µM;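 also: 0% = DMSO alone and full effect = 92 µM tetraoctylammonium bromide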
Method in brief: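 LYMP1-002 human lymphoblastoid cells, 2500/well; 5 hr 37 C; cpd 16 hr 37 C; CellTiter-Glo 30 min RT; luminescence (ATP). Concentration-response, Hill-fit AC50. Pos ctrl tetraoctylammonium bromide.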

[8] = MultiTox-Fluor Cytotoxicity Assay - LYMP1-002 - Live Cells (AID 955); conditions: LYMP1-002 lymphoblastoid live-cell protease fluorescence viability; series mostly up to 46.1 µM;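 also: cells exposed to compound for 16 hours; % is scaled to controls: 0 for no effect and ±100 for the full control effect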
Method in brief: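 Human lymphoblastoid LYMP1-002 cells, 2500/well, treated 16 h at 37 C in complete medium. Live-cell protease activity via GF-AFC fluorescence (Ex/Em 405/510) after 60 min reagent incubation; AC50 from Hill fits.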

[9] = MultiTox-Fluor Cytotoxicity Assay - LYMP1-003 - Live Cells (AID 962); conditions: LYMP1-003 lymphoblastoid cells, MultiTox-Fluor live-cell protease fluorescence; series mostly up to 92.2 µM;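 also: cells exposed to compound for 16 hours at 37 °C; 0% = DMSO only and full loss = 92 µM tetraoctylammonium bromide; cytotoxic hits lower the live-cell protease signal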
Method in brief: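 LYMP1-003 lymphoblastoid cells, 2500/well in complete medium, treated 16 h at 37 C; live-cell protease cleavage of GF-AFC read by fluorescence (Ex/Em 405/510) after 60 min reagent; AC50 from Hill fits of concentration-response.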

[10] = Cell Viability - LYMP1-003 - Assay at 24 hr (AID 963); conditions: LYMP1-003 lymphoblastoid cell viability; series mostly up to 92.2 µM;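 also: plate controls were DMSO only for no effect and tetraoctylammonium bromide positive control for full effect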
Method in brief: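 Human lymphoblastoid LYMP1-003 cells, 2500/well, treated 24 h at 37 C in complete medium. Viability read as intracellular ATP by CellTiter-Glo luminescence after 30 min at room temperature; AC50 from Hill-equation fits of qHTS concentration-response.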

[11] = Cell Viability - LYMP2-015 (AID 971); conditions: LYMP2-015 lymphoblastoid cell viability; series mostly up to 92.2 µM;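 also: 0% = DMSO only and full effect = 92 µM tetraoctylammonium bromide; nearly all actives have a fitted effect of over 55% in size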
Method in brief: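 LYMP2-015 human lymphoblastoid cells (2500/well) in complete medium, compound-treated 24 h at 37 C; viability read as cellular ATP by CellTiter-Glo luminescence after 30 min at room temperature. AC50 from Hill-equation fits of qHTS concentration-response data.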

[12] = Cell Viability - LYMP2-025 (AID 976); conditions: LYMP2-025 lymphoblastoid cell viability; series mostly up to 92.2 µM;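 also: plate controls were DMSO only for no effect and tetraoctylammonium bromide control for full effect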
Method in brief: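 Human lymphoblastoid LYMP2-025 cells, 2500/well, exposed 24 h at 37 C in complete medium in 1536-well qHTS. Viability as cellular ATP by CellTiter-Glo luminescence; AC50 from Hill fits of concentration-response data.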

[13] = Cell Viability - LYMP2-002 (AID 977); conditions: LYMP2-002 lymphoblastoid cell viability, qHTS; series mostly up to 92.2 µM;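 also: compound exposure lasted 24 h at 37 °C; plate controls were DMSO only for no effect and 92 µM tetraoctylammonium bromide for full effect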
Method in brief: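 Cytotoxicity is scored as concentration-dependent loss of cellular ATP in a human lymphoblastoid line after 24 hr compound treatment at 37 C. AC50 is obtained by modelling concentration-response data with the Hill equation.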

[14] = Cell Viability - LYMP2-006 (AID 978); conditions: LYMP2-006 lymphoblastoid cell viability, qHTS; series mostly up to 92.2 µM;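 also: cells exposed to compound for 24 hours; % is scaled to controls: 0 for no effect and ±100 for the full control effect; nearly all actives have a fitted effect of over 60% in size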
Method in brief: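 qHTS, 1536-well; 2500 cells/well, 5 hr 37 C; cpd 24 hr 37 C; CellTiter-Glo 30 min RT; luminescence. Tetraoctylammonium bromide pos. ctrl. AC50 via Hill eqn.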

[15] = Cell Viability - LYMP2-008 (AID 980); conditions: LYMP2-008 lymphoblastoid cell viability, qHTS; series mostly up to 92.2 µM; also: % is scaled to controls: 0 for no effect and ±100 for the full control effect; nearly all actives have a fitted effect of over 60% in size
Method in brief: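 LYMP2-008 lymphoblastoid cells (2500/well) plated 5 h, then treated 24 h at 37 C in complete medium. Viability read as intracellular ATP by CellTiter-Glo luminescence after 30 min at room temperature; AC50 from Hill fits.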

[16] = Cell Viability - LYMP1-002 - Assay at 24 hr (AID 993); conditions: LYMP1-002 lymphoblastoid cells viability; series mostly up to 92.2 µM; also: % is scaled to controls: 0 for no effect and ±100 for the full control effect
Method in brief: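 Human lymphoblastoid LYMP1-002 cells (2500/well) treated 24 h at 37 °C; viability as intracellular ATP by CellTiter-Glo luminescence. Tetraoctylammonium bromide as positive control; AC50 from Hill-equation fits of qHTS concentration-response.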

[17] = Cell Viability - LYMP1-002 - Assay at 40 hr (AID 994); conditions: LYMP1-002 lymphoblastoid cell viability; series mostly up to 92.2 µM;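 also: 0% = DMSO only and full inhibition = 92 µM tetraoctylammonium bromide; nearly all actives have a fitted effect of over 60% in size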
Method in brief: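 LYMP1-002 human lymphoblastoid cells (2500/well, complete medium) were treated with compounds for 40 hr at 37 C. Intracellular ATP was measured by CellTiter-Glo luminescence, and AC50 values came from Hill-equation fits of concentration-response data; tetraoctylammonium bromide was the positive control.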

[18] = qHTS assay for small molecule antagonists of retinoid X receptor alpha signaling (AID 588546; active = well fitted inhibition curve with a large enough effect in the signal ratio, with a control signal flat, not every such curve was filed as active; the % refers to the signal ratio;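 also: cells stimulated with 9-cis-retinoic acid as agonist; % is scaled to controls: 0 for no effect and ±100 for the full control effect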); conditions: HEK293T RXRa-UAS-bla, beta-lactamase ratio, antagonist mode; measured here: W530 green channel, cytotoxicity proxy
Method in brief: (§1)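 Beta-lactamase reporter inhibition, read as CCF4 fluorescence ratio (ex 405, em 460/530 nm) after 2 h at RT. HEK293T UAS-bla cells, 2500/well, were stimulated with 9-cis-RA at 500 or 100 nM final alongside test compound for 18 h at 37 C.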

[19] = molecular target: Retinoic acid receptor RXR-alpha (Homo sapiens) (UniProt P19793); assay: as above; conditions: HEK293T RXRa-UAS-bla, beta-lactamase ratio, antagonist mode
Method in brief: as §1

[20] = qHTS assay for small molecule agonists of the antioxidant response element (ARE) signaling pathway measured by Nrf2-dependant transcriptional activity (AID 720636; active = well fitted curve in the direction sought with a large enough effect in the repeat runs; an effect the other way counts as inactive or inconclusive;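 also: HepG2 cells with an ARE-driven luciferase reporter; % of control where 0% means no effect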); conditions: ARE-luc HepG2, Nrf2 luciferase reporter, 16 h; series mostly up to 92.4 µM
Method in brief: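 Nrf2-dependent transcription is measured in ARE-luc HepG2 cells: compound is applied for 16 hr at 37 C after a 6 hr attachment period, and luciferase activity is quantified by luminescence using ONE-Glo.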

Sequence of Retinoic acid receptor RXR-alpha (Homo sapiens) (P19793 whole entry, looked up): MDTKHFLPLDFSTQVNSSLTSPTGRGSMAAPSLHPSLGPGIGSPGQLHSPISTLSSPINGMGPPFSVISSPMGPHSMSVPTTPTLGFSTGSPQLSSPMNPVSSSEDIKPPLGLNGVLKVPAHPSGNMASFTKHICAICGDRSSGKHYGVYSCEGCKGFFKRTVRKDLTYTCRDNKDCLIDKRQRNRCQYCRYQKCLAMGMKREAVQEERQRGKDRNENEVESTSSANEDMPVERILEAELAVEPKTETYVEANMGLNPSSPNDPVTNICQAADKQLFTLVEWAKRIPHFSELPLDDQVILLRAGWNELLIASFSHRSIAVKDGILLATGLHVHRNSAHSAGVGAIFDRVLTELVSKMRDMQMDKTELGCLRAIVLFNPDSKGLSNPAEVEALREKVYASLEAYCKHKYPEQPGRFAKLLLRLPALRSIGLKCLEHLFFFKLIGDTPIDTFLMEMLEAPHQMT

c1nc[nH]n1
6.06%: max response [18]
inactive: Potency [1] > 92 µM | activity change, negative = cytotoxicity [2] -1.04% | Potency [3] | outcome [4] | outcome [5] | outcome [6] | Potency [7] | outcome [8] | Potency [9] | Potency [10] | Potency [11] | Potency [12] | Potency [13] | Potency [14] | Potency [15] | Potency [16] | Potency [17] | max response [19] 5.33% | outcome [20]

Nc1ccccc1Cl
inactive: Potency [1] > 92 µM | activity change, negative = cytotoxicity [2] 0.502% | Potency [3] | outcome [4] | outcome [5] | outcome [6] | Potency [7] | outcome [8] | Potency [9] | Potency [10] | Potency [11] | Potency [12] | Potency [13] | Potency [14] | Potency [15] | Potency [16] | Potency [17] | max response [19] 23.6% | outcome [20]
-3.04%: max response [18]

C1CCC2CCCCC2C1 (stereo not given)
-2.39%: max response [18]
inactive: Potency [1] > 92 µM | activity change, negative = cytotoxicity [2] 2.93% | Potency [3] | outcome [4] | outcome [5] | outcome [6] | Potency [7] | outcome [8] | Potency [9] | Potency [10] | Potency [11] | Potency [12] | Potency [13] | Potency [14] | Potency [15] | Potency [16] | Potency [17] | max response [19] -5.58% | outcome [20]

CCN(CC)c1ccccc1
inactive: Potency [1] > 92 µM | activity change, negative = cytotoxicity [2] 3.96% | Potency [3] | outcome [4] | outcome [5] | outcome [6] | Potency [7] | outcome [8] | Potency [9] | Potency [10] | Potency [11] | Potency [12] | Potency [13] | Potency [14] | Potency [15] | Potency [16] | Potency [17] | max response [19] 4.5% | outcome [20]
-5.5%: max response [18]

CC(O)CCl (stereo not given)
inactive: Potency [1] > 92 µM | activity change, negative = cytotoxicity [2] 5.86% | Potency [3] | outcome [4] | outcome [5] | outcome [6] | Potency [7] | outcome [8] | Potency [9] | Potency [10] | Potency [11] | Potency [12] | Potency [13] | Potency [14] | Potency [15] | Potency [16] | Potency [17] | max response [19] -5.06% and 5.36% | outcome [20]
-12.9% and -6.32%: max response [18]

CN=C=S
-16.3% and -0.556%: max response [18]
inactive: Potency [1] > 92 µM | activity change, negative = cytotoxicity [2] -7.58% | Potency [3] | outcome [4] | outcome [5] | outcome [6] | Potency [7] | outcome [8] | Potency [9] | Potency [10] | Potency [11] | Potency [12] | Potency [13] | Potency [14] | Potency [15] | Potency [16] | Potency [17] | max response [19] 0.0175% and -8.56% | outcome [20]

— PubChem BioAssay (NCATS)
